# Source: PubChem BioAssay
# USP8 inh – inhibitors of human USP8 deubiquitinase | P40818 | purified USP8, Ub-rhodamine cleavage fluorescence, 30 min | inhibition, % at 20 µM | hit rate 4.2% among 47,000
# USP28 inh – human USP28 deubiquitinase inhibition. Q96RU2. purified USP28, Ub-rhodamine cleavage fluorescence, 30 min. inhibition, % at 25 µM. hit rate 3% among 47,000. AID 1645857
# USP30 block – blocks human USP30 ubiquitin-rhodamine cleavage | purified USP30, Ub-rhodamine cleavage fluorescence | inhibition, % at 25 µM | hit rate 5.3% among 47,000 | AID 1645860
# Target sequence (Q70CQ3 whole entry, looked up): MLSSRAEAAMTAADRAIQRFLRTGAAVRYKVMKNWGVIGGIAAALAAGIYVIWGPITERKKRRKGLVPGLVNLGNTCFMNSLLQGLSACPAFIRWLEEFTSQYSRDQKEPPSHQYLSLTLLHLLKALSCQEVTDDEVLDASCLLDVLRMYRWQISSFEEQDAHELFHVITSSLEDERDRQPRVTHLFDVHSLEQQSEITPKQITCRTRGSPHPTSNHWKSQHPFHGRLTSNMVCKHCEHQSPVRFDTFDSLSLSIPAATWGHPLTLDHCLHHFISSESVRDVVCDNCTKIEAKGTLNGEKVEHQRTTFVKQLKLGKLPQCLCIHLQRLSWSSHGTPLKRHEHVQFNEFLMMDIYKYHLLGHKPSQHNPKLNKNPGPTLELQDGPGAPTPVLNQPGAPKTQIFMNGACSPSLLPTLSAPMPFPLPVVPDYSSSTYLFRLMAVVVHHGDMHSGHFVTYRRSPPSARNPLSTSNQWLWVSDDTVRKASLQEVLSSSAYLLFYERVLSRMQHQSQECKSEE
# USP17 block – human USP17-like deubiquitinase inhibition | hit rate 6.5% among 47,000 | purified USP17, Ub-rhodamine cleavage fluorescence, 3 h | inhibition, % at 50 µM | AID 1645855 | A8MUK1
# OTUD3 inh – inhibitors of human OTUD3 deubiquitinase; inhibition, % at 25 µM; hit rate 0.7% among 47,000; purified OTUD3, Ub-rhodamine fluorescence, 2 h; Q5T2D3
# * marks the source's active call; other numbers are inactive results; nt = no result shown. Hits are enriched below; roughly 13% of the tested compounds scored in any of these assays. Rule as the data show it: active = inhibition above about 30%; inactive = the rest.
SMILES,USP8 inh,USP28 inh,USP30 block,USP17 block,OTUD3 inh
CCOC(=O)c1noc2ncnc(N(C)c3cccc(Cl)c3)c12,18,20,12,13,22
COc1ccc2ncc3c(-c4ccc(C)cc4)nn(-c4ccc(F)cc4)c3c2c1,0,-14,-12,57*,-7
Cc1ccc(CNC(=O)CCc2c(C)nc3c(c(C)nn3-c3ccc(C)cc3)c2C)cc1,34*,16,24,21,24
CCc1cccc(N2C(=O)c3ccccc3C2C(=O)NCc2ccccc2OC)c1 (configuration not stated),32*,0,11,7,-1
CCc1ccccc1NC(=O)CN1C[C@]2(NC(C)=O)CN(C)CC[C@@H]2[C@H]1c1ccccc1,12,0,0,4,9
O=C(Cc1nnc(-c2cnccn2)o1)NCc1ccccc1,5,-2,0,0,0
COc1ccc(Cl)cc1S(=O)(=O)N(C)CC(=O)Nc1ccc2c(c1)OCCO2,1,-7,-13,-15,-10
CCOC(=O)c1cc(=O)c2ccc(OCC(=O)Nc3ccc4c(c3)OCCO4)cc2o1,65*,18,26,nt,20
COC(=O)c1ccccc1NC(=O)CSc1nnc(-c2ccc(C(C)(C)C)cc2)n1C1CCCC1,26,12,52*,15,-37
C[C@H](NC(=O)c1ccc(Cl)cc1Cl)C(=O)NCc1ccco1,-3,-5,-2,-6,0
COc1ccc(CNC(=O)CCc2nnc3n(Cc4ccccc4Cl)c(=O)c4ccccc4n23)cc1,38*,36*,40*,43*,33*
CCC(C(=O)Nc1cccc2nsnc12)c1ccccc1 (configuration not stated),37*,7,-7,10,5
Cc1cccc(NC(=O)CCc2nnc3c(=O)n(-c4ccc(C)c(C)c4)ccn23)c1,36*,6,17,5,5
CNC(=O)c1ccc(S(=O)(=O)NC(c2ccc(Cl)cc2)C2CC2)cc1 (configuration not stated),2,3,-110,1,11
O=C(Nc1cccnc1)C1c2ccccc2C(=O)N(c2ccccc2)C12CCCCC2 (configuration not stated),49*,-7,16,12,2
Cc1ccccc1OCCCn1c(CN(C)C(=O)c2ccco2)nc2ccccc21,-4,-4,-6,30*,-10
Cc1cccc(C(=O)Nc2ccc3c(c2)nc(CSc2nccc(C)n2)n3C)c1,-54,93*,26,5,1
COc1ccc(C(C)=O)cc1CSc1nc2ccccc2c(=O)n1C1CCCC1,7,nt,nt,12,2
COc1ccc(C2c3c(-c4ccccc4O)n[nH]c3C(=O)N2Cc2ccncc2)cc1OC (configuration not stated),14,0,16,0,1
Cc1ccc(N=c2scc(-c3ccccc3F)n2C2CC2)cc1Cl,10,nt,nt,16,1
Cc1nc(Nc2ncc(C)s2)cc(C2CN(C(=O)Cc3ccccc3)CCO2)n1 (configuration not stated),-15,26,55*,38*,13
CS(=O)(=O)c1cccc(NC(=O)C2CC(=O)Nc3ccccc32)c1 (configuration not stated),11,5,17,9,6
Cc1ccc(-c2cc(C(=O)Nc3ccccc3Cl)[nH]n2)c(O)c1C,33*,-4,29,0,-8
O=C(COC(=O)c1ccc2c(=O)n3c(nc2c1)CCCCC3)c1ccc2c(c1)OCCO2,-11,19,-2,-6,-3
CC(=O)C(C)Sc1nc(C)nc2sc(-c3ccccc3)cc12 (configuration not stated),-31,-21,-76,-40,-32
SMILES,USP8 inh,USP28 inh,USP30 block,USP17 block,OTUD3 inh
O=C(NCc1cccc(F)c1)c1ccc(-c2cccnc2)nc1,1,1,0,-1,0
N#Cc1cccc(NC(=O)CC(=O)Nc2ccc3nc4n(c(=O)c3c2)CCCCC4)c1,56*,-115,-35,-1,-7
O=C(c1ccc(OCC2CCN(C(=O)c3ccccc3)CC2)cc1)N1CCOCC1,-2,-4,5,-2,-4
COc1ccc(C(CC(=O)Nc2ccccc2OC)n2cccc2)cc1 (configuration not stated),-17,3,-9,8,0
Cc1nc(-c2cccc(NC(=O)c3ccc(C#N)cc3)c2)no1,2,nt,nt,17,5
Cn1ncc2c(N3CCSCC3)nc(C(=O)NC3CC3)nc21,1,5,7,4,13
CN1CC[C@@]2(C(=O)Nc3ccccc3)CCN(C(=O)Nc3ccccc3)CC[C@@H]12,0,-6,2,-18,-2
NC(=O)c1ccccc1OCC(=O)N1CCc2ccccc21,2,51*,76*,62*,-7
COc1ccc(C(=O)Nc2ccc3c(c2)N(C(=O)C2CC2)CCC3)cc1OC,15,33*,22,6,10
Cc1ccc(S(=O)(=O)Nc2ccc3[nH]cc(Cl)c3c2)cc1,42*,44*,39*,49*,13
Cc1ccc(Cn2ccc3nc(N4CCOCC4)ncc3c2=O)cc1,-6,-8,-9,-2,-7
CCOc1ccc(N2CC(C)Cn3c2nc2c3c(=O)n(CCN3CCCCC3)c(=O)n2C)cc1 (configuration not stated),5,7,16,9,6
O=C(Nc1ccc2c(c1)OCCO2)c1cc2c(=O)n3ccccc3nc2n1Cc1ccccc1,1,-97,-21,1,-67
O=S(=O)(c1cc(F)cc(F)c1)N1CCCn2c(nc3ccccc32)C1,-2,0,38*,32*,9
COc1ccccc1CC(=O)Nc1cnc(-c2ccc(F)cc2)nc1,30*,3,7,12,5
COc1cccc(CN2C(=O)c3cc4ccccc4n3CC2(C)C(=O)NC2CCCC2)c1 (configuration not stated),35*,0,-106,11,-11
Nc1nc(SCC(=O)NC2CCCCC2)[nH]c(=O)c1NC(=O)c1ccco1,-155,12,-5,-13,9
O=C(O)C1C2C=CC(O2)C1C(=O)N1CCC(Cc2ccccc2)CC1 (configuration not stated),17,12,11,-6,18
Cn1c(SCc2c(F)cccc2Cl)nnc1-c1ccc2c(c1)OCCCO2,4,12,33*,7,12
CCC1(C)Cc2c(sc3nc(SC)nc(SCC(=O)NCCc4ccccc4)c23)CO1 (configuration not stated),-1,-1,-27,9,-1
C=C1CCC[C@]2(C)C[C@H]3OC(=O)C(CN(C)Cc4ccccc4)[C@H]3CC12 (some centres not stated),18,22,30*,16,22
COc1ccc(COC(=O)C2=C(C)NC(=O)CC2c2cccc([N+](=O)[O-])c2)cc1 (configuration not stated),-72,86*,20,-5,2
CSc1ccccc1NC(=O)c1nnn2cc(C)[nH]c(=O)c12,-198,2,3,-23,10
COc1ccc(OCC(=O)Nc2ccc3c(c2)NC(=O)C(C)O3)cc1 (configuration not stated),-12,5,-12,nt,-7
